Test [1] in a line: StAR promoter reporter inhibitors, counter-screen for LRH-1 inverse agonist project, cell-based, luminescence, high throughput (AID 651611; in the data active means inhibition above about 28%). To be noted: StAR promoter luciferase reporter counterscreen, at 3.6 µM, hits give high values. A general note: A counterscreen serves to expose hits that act by an unwanted route or on another target.
Test [2] deals with Nuclear receptor subfamily 5 group A member 2 (Homo sapiens) (UniProt O00482). The experiment in a line: LRH-1 (NR5A2) inverse agonists, retest, confirmation, cell-based, luminescence (AID 651613).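 Further: HEK293T cells co-transfected with LRH-1 and StAR promoter luciferase reporter; 0% = vehicle wells and 100% = parental cells lacking receptor.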 Conditions: cell-based LRH-1 luciferase reporter, inverse agonism; at 3.6 µM; hits give high values.
Chain of Nuclear receptor subfamily 5 group A member 2 (Homo sapiens) (O00482 whole entry, looked up): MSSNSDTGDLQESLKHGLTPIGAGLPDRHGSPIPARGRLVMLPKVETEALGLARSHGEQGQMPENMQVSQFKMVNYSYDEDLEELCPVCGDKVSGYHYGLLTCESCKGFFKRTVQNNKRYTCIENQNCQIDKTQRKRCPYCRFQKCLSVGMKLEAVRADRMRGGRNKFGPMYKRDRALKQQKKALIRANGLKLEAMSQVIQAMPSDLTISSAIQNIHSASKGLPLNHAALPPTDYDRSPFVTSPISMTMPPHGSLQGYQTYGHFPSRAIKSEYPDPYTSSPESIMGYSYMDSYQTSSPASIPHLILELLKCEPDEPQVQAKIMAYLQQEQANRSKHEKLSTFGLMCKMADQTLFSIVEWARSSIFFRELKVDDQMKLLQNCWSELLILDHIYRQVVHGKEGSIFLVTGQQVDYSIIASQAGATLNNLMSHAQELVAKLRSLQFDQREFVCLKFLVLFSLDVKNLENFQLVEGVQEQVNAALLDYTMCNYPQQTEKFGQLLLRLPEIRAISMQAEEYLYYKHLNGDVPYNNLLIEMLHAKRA
Test [3] addresses Steroidogenic factor 1 (Homo sapiens) (UniProt Q13285). The experiment in a line: SF1 (NR5A1) inverse agonists, counter-screen for LRH-1 inverse agonist project, cell-based, luminescence, high throughput (AID 651614; in the data active means inhibition above about 44%;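 further: cells cotransfected with StAR promoter reporter and SF1 expression vector; 0% = vehicle on cells with receptor and 100% = vehicle on cells lacking receptor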). Conditions: cell-based SF1 luciferase reporter, at 3.6 µM, hits give high values.
Test [4] is described as follows: VP16 transactivation reporter inhibitors, counter-screen for LRH-1 inverse agonist project, cell-based, luminescence, high throughput (AID 651615; in the data active means inhibition above about 33%). Conditions: Gal4-VP16 luciferase reporter cells, at 3.6 µM, hits give high values.

A number with no mark means an inactive call. Activity calls are given as the source filed them. Unless noted, no stated cut-off is given here; in the data, active means inhibition above about 42%; inactive means the rest.

Chain of Steroidogenic factor 1 (Homo sapiens) (Q13285 whole entry, looked up, the tested form may be a part): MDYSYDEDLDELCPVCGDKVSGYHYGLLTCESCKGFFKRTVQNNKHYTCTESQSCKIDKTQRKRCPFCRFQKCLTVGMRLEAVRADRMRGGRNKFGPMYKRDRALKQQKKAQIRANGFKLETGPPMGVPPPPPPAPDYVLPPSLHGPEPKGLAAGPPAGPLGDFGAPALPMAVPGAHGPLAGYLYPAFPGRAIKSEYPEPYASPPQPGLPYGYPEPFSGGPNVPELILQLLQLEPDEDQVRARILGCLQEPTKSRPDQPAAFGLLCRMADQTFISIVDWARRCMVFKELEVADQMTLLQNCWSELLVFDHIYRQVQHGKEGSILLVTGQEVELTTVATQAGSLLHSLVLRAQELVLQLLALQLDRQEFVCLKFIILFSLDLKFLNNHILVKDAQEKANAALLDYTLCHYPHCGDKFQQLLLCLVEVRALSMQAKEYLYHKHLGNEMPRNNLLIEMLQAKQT

In the case of `CCOC(=O)c1ccc(N2CCN(C(=O)c3ccccc3)CC2)c(NC(=O)c2ccco2)c1`, the inhibition (as a rule, the relative decrease from the control value, in per cent) in test [1] is 26.2%; in test [2], 38.6%; in test [3], 40.9%; in test [4], -26.2%.
Consider `Cc1ccc(NC(=O)CCl)c(C)c1`, for which the inhibition in test [1] was 35% (active); in test [2] it was 59.3% (active); in test [3], 63.2% (active); in test [4] it was -43.6%.
Take `COc1ccc(NC(=O)C2=CC(c3ccc(OC)c(OC)c3)=NS(=O)(=O)N2C)cc1`: the inhibition in test [1] is 1.44%; in test [2], 56.3% (active); in test [3], 49.4% (active); in test [4] it was 18.4%.
On the same counts, the results for `Cc1onc(-c2ccccc2Cl)c1-c1nc(-c2ccccn2)no1` are 17.1%, 67.3% (active), 52.7% (active) and 7.63%.
Regarding `C=CCNC(=S)N/N=C(\C)c1ccccn1`, the inhibition in test [1] is 89.3% (active); in test [2] it was 95.5% (active); in test [3] it was 88.6% (active); in test [4] it was 54.8% (active).
The like results for `COC(=O)c1ccc(NC(=O)CN2C(=O)CNC2=O)cc1` were, in that order, 11.5%, 62.9% (active), 50.9% (active) and -6.93%.
In the case of `Cc1cc(/C=N/NC(N)=S)c(C)n1-c1ccc(Cl)c(Cl)c1`, the inhibition was 7.41% in test [1], 44.5% (active) in test [2], 39.2% in test [3] and 22.5% in test [4].
On the same counts, the results for `CCC(=O)N1CCN(c2cc(NCC3CCCO3)c(F)cc2[N+](=O)[O-])CC1` (stereo not drawn) are 9.58%, 43.8% (active), 50.7% (active) and 0.55%.
On to `CCCCNC(=O)CSc1nc2ccc(NC(=O)CSc3nnc(COc4ccccc4C)n3C)cc2s1`, for which the inhibition is 2.43% in test [1], 61.2% (active) in test [2], 61.3% (active) in test [3] and -5.17% in test [4].
For `COc1ccc(N2CCN(C(=O)c3ccc(CNS(=O)(=O)c4cccc(OC)c4)cc3)CC2)cc1`, the inhibition was 9.25% in test [1], 27.8% in test [2], 29.5% in test [3] and 6.88% in test [4].
On the same counts, the results for `COc1cccc(C2c3cc4c(cc3OC(NNC(N)=O)C2C)OCO4)c1O` (stereo not drawn) are 24.7%, 59% (active), 60.1% (active) and 26.5%.
On the same counts, the results for `O=C(Nc1ccc(Oc2ccccc2)cc1)c1csc([C@H]2C[C@H](O)[C@@H](CO)O2)n1` are 27.6%, 56.6% (active), 61.1% (active) and 54.4% (active).
As to `C/C(=N\N1CCN(c2ccc(Cl)cc2)CC1)c1cccc([N+](=O)[O-])c1`, the inhibition in test [1] is 12.5%; in test [2], 15.8%; in test [3], 21.2%; in test [4], 8.61%.
On the same counts, the results for `Cc1cc(NC(=O)C(Cl)Cl)cc2c1OCO2` are 10.4%, 59.2% (active), 45.6% (active) and -10.1%.
On the same counts, the results for `COC(=O)c1ccc(COc2ccc(/C=N/NC(N)=S)cc2)o1` are 17.7%, 55.8% (active), 59% (active) and 15.7%.
Regarding `O=C(Nc1cc(C(F)(F)F)cc(C(F)(F)F)c1)O[C@@H]1c2ccccc2[C@@H]2Cc3csc[n+]3[C@H]12`, the inhibition is 15.6% in test [1], 60% (active) in test [2], 58.4% (active) in test [3] and 4.96% in test [4].
As to `CCOC(=O)c1cc(-c2ccncc2)nc2c1c(C)nn2-c1ccccn1`, the inhibition in test [1] was 14.2%; in test [2], 44.6% (active); in test [3] it was 48% (active); in test [4] it was 13.1%.
As to `CNc1nc2sc3c(c2c(=O)n1C)CC(C)(C)SC3`, the inhibition in test [1] was 2.32%; in test [2], 34.9%; in test [3] it was 45.6% (active); in test [4] it was -1.52%.
For `Cc1c(C(=O)N(Cc2ccc(F)cc2)C2CCS(=O)(=O)C2)oc2ccccc12` (stereo not drawn), the inhibition in test [1] was 36.8% (active); in test [2], 8.94%; in test [3] it was 31.4%; in test [4], -5.18%.
`Cc1ccccc1Nc1nc(-c2cccnc2)nc2ccccc12`: the inhibition was 2.04% in test [1], 41.5% (active) in test [2], 33.2% in test [3] and -10.5% in test [4].
The like results for `COc1cc(-c2cc(-c3ccc(O)cc3)nc(N)c2C#N)ccc1O` were, in that order, 36.1% (active), 68.3% (active), 53.9% (active) and -133%.
On the same counts, the results for `COc1ccc(CCNC(=O)c2ccccc2NC(=O)CN2CCN(c3ccccc3O)CC2)cc1` are 33.3% (active), 48% (active), 50.4% (active) and -22.9%.
Regarding `Cc1ccc(NC(=O)CSc2ccc3c(c2)OCCO3)c(O)c1`, the inhibition was 11.1% in test [1], 54.6% (active) in test [2], 46.5% (active) in test [3] and 35.5% (active) in test [4].
As for `N#CC1=C(N2CCOCC2)/C(=C\c2ccccc2)CC1`, the inhibition in test [1] is 14.8%; in test [2], 51.9% (active); in test [3], 46.6% (active); in test [4] it was 8.41%.
Turning to `O=S(=O)(c1ccc(-c2csc(Nc3ccc(F)cc3)n2)cc1)N1CCCC1`, the inhibition is 15.5% in test [1], 66.7% (active) in test [2], 56.4% (active) in test [3] and 35.4% (active) in test [4].
On to `NC(=O)COc1ccc2c3c(c(=O)oc2c1)CCCCC3`, for which the inhibition in test [1] was -1.98%; in test [2], 40.5%; in test [3], 41.6%; in test [4], 0.54%.
On the same counts, the results for `Cc1c(NC(=O)C(C)OC(=O)c2ccc([N+](=O)[O-])s2)c(=O)n(-c2ccccc2)n1C` (stereo not drawn) are 20%, 23.3%, 19.4% and -10.5%.
On to `Cc1ccc(/C=C/S(=O)(=O)NCC(=O)OCC(=O)Nc2c(F)cccc2F)cc1`, for which the inhibition in test [1] is 26.3%; in test [2], 52% (active); in test [3], 55.4% (active); in test [4], -18.4%.
For `Cc1cc(N2CCN(C(=O)c3ccco3)CC2)n2nc(-c3cccc(F)c3)cc2n1`, the inhibition is 14.2% in test [1], 54.6% (active) in test [2], 60.6% (active) in test [3] and -10.7% in test [4].
In the case of `O=C(CCl)Nc1ccc(S(=O)(=O)NC2=NCCCCC2)cc1`, the inhibition in test [1] was 41.5% (active); in test [2] it was 62% (active); in test [3] it was 61% (active); in test [4] it was 17.7%.
`CCOc1ccc(NC(=O)CSc2nnc(C(C)C)n2CC)cc1`: the inhibition is 0.92% in test [1], 49.3% (active) in test [2], 50.3% (active) in test [3] and -3.19% in test [4].
On the same counts, the results for `COc1ccc(NC(=O)CSc2ncnc3[nH]ncc23)cc1` are 7.25%, 60.5% (active), 54.4% (active) and -6.96%.
As to `O=C(CSc1cc(Cl)ccc1Cl)Nc1ccc(N2CCOCC2)cc1`, the inhibition in test [1] was 1.91%; in test [2] it was 63.9% (active); in test [3], 65.3% (active); in test [4], 3.31%.
With `O=C(COc1ccc(C(=O)c2ccccc2)cc1)NCc1ccc(F)cc1`, the inhibition was 19.9% in test [1], 28.7% in test [2], 37.9% in test [3] and 30.4% in test [4].
In the case of `COc1ccc(CCNC(=O)CSc2nnc(CNc3ccc(Cl)cc3)o2)cc1OC`, the inhibition in test [1] was 1.3%; in test [2] it was 48.7% (active); in test [3], 38.9%; in test [4], -2.14%.
On to `CCCN(CC(=O)Nc1ccccc1C)CC(=O)Nc1ccc(Br)cc1F`, for which the inhibition in test [1] is 8.48%; in test [2] it was 58.6% (active); in test [3], 51.6% (active); in test [4], 1.69%.
With `CCCCNC(=O)COC(=O)c1c2c(nc3ccccc13)/C(=C\c1cccs1)CC2`, the inhibition in test [1] is -10.4%; in test [2] it was 34.9%; in test [3], 12.3%; in test [4], 26.5%.
The like results for `COc1ccccc1Nc1nc(NCCCCO)nc(N2CCCC2)n1` were, in that order, 10.5%, 30.2%, 38.3% and 5.34%.
As to `O=c1[nH]c2cc3ccccc3cc2nc1-c1nnnn1C1CCCC1`, the inhibition was 33.8% (active) in test [1], 33.4% in test [2], 44.6% (active) in test [3] and 8.72% in test [4].
On the same counts, the results for `COc1ccc(Br)cc1/C=C/C(=O)c1ccc(NC(C)=O)cc1` are 81.4% (active), 95% (active), 94.5% (active) and 85.4% (active).
For `COc1ccc(CCNC(=O)CN2C(=O)NC3(CCCCC3)C2=O)cc1`, the inhibition in test [1] was 11%; in test [2] it was 53.9% (active); in test [3], 54% (active); in test [4] it was -6.08%.
`O=C(NCCN1CCOCC1)c1ccc2c(c1)N(Cc1ccccc1F)C(=O)CS2`: the inhibition in test [1] is 11.1%; in test [2], 42.4% (active); in test [3] it was 36.2%; in test [4], -9.87%.
The like results for `CCC1CCCCN1C(=O)c1ccc([N+](=O)[O-])o1` (stereo not drawn) were, in that order, 0.98%, 47.5% (active), 46.7% (active) and 3.65%.
The like results for `COc1ccc(CCn2c(C)cc(C(=O)COC(=O)c3ccc(O)cc3O)c2C)cc1` were, in that order, 5.91%, 41.5% (active), 28.4% and -15%.
On the same counts, the results for `CC(=O)c1ccc(OC(C)C(=O)OCC(=O)NCCc2ccccc2)cc1` (stereo not drawn) are -2.97%, 47.1% (active), 40.7% and 7.05%.
On to `CC(=O)N1CCN(c2ccccc2NC(=O)c2cc3ccccc3o2)CC1`, for which the inhibition in test [1] was 9.44%; in test [2] it was 43.5% (active); in test [3], 37.7%; in test [4] it was 2.75%.
As for `COc1cccc(C(=O)COc2cccc(NC(=O)c3cccc([N+](=O)[O-])c3)c2)c1`, the inhibition in test [1] was 14.4%; in test [2] it was 62.4% (active); in test [3] it was 59.3% (active); in test [4], 2.28%.
The like results for `Cc1ccccc1Oc1nc2c(C)cccn2c(=O)c1/C=C(\C#N)C(=O)NC1CCS(=O)(=O)C1` (stereo not drawn) were, in that order, 8.01%, 52.6% (active), 51.3% (active) and 18.6%.
As to `Cn1cc(Cl)c(C(=O)OCC(=O)Nc2ccc(S(N)(=O)=O)cc2)n1`, the inhibition in test [1] was 10.9%; in test [2] it was 55.2% (active); in test [3], 50.4% (active); in test [4], -12.4%.
For the molecule `NS(=O)(=O)c1ccc(O)c(NC(=O)c2ccc([N+](=O)[O-])o2)c1`, the inhibition was 13.8% in test [1], 67.2% (active) in test [2], 61.2% (active) in test [3] and 2.28% in test [4].
For the molecule `O=C(Nc1ccccc1C(=O)NCCCn1ccnc1)c1ccccc1`, the inhibition was 14.8% in test [1], 53.6% (active) in test [2], 42.1% in test [3] and -3.84% in test [4].
On the same counts, the results for `CC12CCC(=O)N1c1c(sc3nc(N4CCOCC4)c4c(c13)CCCC4)C(=O)N2` (stereo not drawn) are 11.1%, 63.7% (active), 53.7% (active) and -1.67%.

The record behind these values is PubChem BioAssay.
